{"source": "PubChem BioAssay AID602441", "about": "(National Center for Advancing Translational Sciences (NCATS), 2012)", "note": "Hit rate of the full screen: of about 1,300 compounds, fewer than 10 were called active. About 9% were inconclusive and are not listed. The list is a sample of the results. Unmarked numbers belong to inactive results. The call rests on the fitted dose curve; in most records, active means well fitted curve in the direction sought with a large enough effect; inconclusive means small, poorly fitted or top-dose-only effect, or another doubt; inactive means no such curve, though single readings can be large or run the other way."}
{"assay": "qHTS for antagonists of the Thyroid Stimulation Hormone Receptor: Hit Validation in Parental Cell Line; further: 0% is about no effect", "settings": "parental HEK293 cells lacking TSHR, counter-screen; series mostly up to 56.9 µM; activity change, negative = inhibition: at the top concentration", "text": "The thyroid-stimulating hormone receptor (TSHR) is a member of the 7 trans-membrane-spanning receptor (7TMR) family of cell surface receptors. TSHR-mediated hyperthyroidism is important in thyroid pathology. The development of small molecule antagonists of TSHR may lead to therapeutic approaches for TSHR-mediated hyperthyroidism caused by constitutively activating mutations or stimulating auto-antibodies associated with Graves' disease. Graves' disease is the leading cause of hyperthyroidism and is caused by autoantibodies that stimulate TSHR (TsAbs) causing thyroid growth and unregulated overproduction of thyroid hormones and existing treatments have liabilities (agranulocytosis). In addition, TSHRs are known to be expressed in multiple extrathyroidal tissues including bone, brain, kidney, testis, fat and cells of the immune system but the role of the TSHR in these tissues is not clear. Therefore, TSHR antagonists/inverse agonists could be used as probes of extrathyroidal TSHR function. Finally, TSHR inverse agonists, which are a subclass of antagonists that inhibit agonist-independent (or basal or constitutive) TSHR signaling, could be used to inhibit TSH-independent signaling in patients with recurrent or metastatic thyroid cancer who are receiving thyroid hormone to suppress TSH.\nIn collaboration between scientist from the NCGC and the NIDDK, a miniaturized HTRF high-throughput screen was developed. It's a cell based assay, where an anti cAMP antibody contains a fluorescent cryptate tag (excitation 337 nm; emission 620 nm) and the acceptor is cAMP-d2 (excitation 620 nm; emission 665 nm). When antibody and cAMP-d2 interact and are excited by a 337 nm light, a FRET occurs resulting in emission at 665 nm. The assay is competition between cAMP-d2 and cAMP (from the cell lysate). The homogeneous protocol allows for one step dispense after stimulation that is automation friendly. This is a hit validation assay in a counterscreen using parental HEK 293 cells lines.\nNIH Chemical Genomics Center [NCGC]\nNIH Molecular Libraries Probe Centers Network [MLPCN]\nAssay Provider: Marvin Gershengorn, NIDDK\nAn anti cAMP antibody contains a fluorescent cryptate tag (excitation 337 nm; emission 620 nm) and the acceptor is cAMP-d2 (excitation 620 nm; emission 665 nm). When antibody and cAMP-d2 interact and are excited by a 337 nm light, a FRET occurs resulting in emission at 665 nm. The assay is competition between cAMP-d2 and cAMP (from the cell lysate). The homogeneous protocol allows for one step dispense after stimulation that is automation friendly. This assay uses parental HEK-EM 293 cells", "units": {"activity change, negative = inhibition": "%"}}
{"compound": "Cc1ccc(OC(F)F)c(NC(=O)Nc2cccc(C(F)(F)F)c2)c1", "activity change, negative = inhibition": -4.88}
{"compound": "CCCOc1ccc(CSc2nc3ccccc3[nH]2)cc1", "activity change, negative = inhibition": 2.29}
{"compound": "COC(=O)c1ccc(/C(O)=C(\\C#N)c2nc3ccccc3s2)cc1", "activity change, negative = inhibition": -6.58}
{"compound": "COc1ccc(-c2c(C(F)(F)F)[nH]n3c(=O)cc(-c4ccccc4)nc23)cc1", "activity change, negative = inhibition": -6.45}
{"compound": "O=C1c2ccccc2C(=O)N1CCCCSc1nnnn1-c1ccccc1", "activity change, negative = inhibition": 2.18}
{"compound": "COc1ccccc1NS(=O)(=O)c1cc(NC(=O)c2ccc3c(c2)OCCO3)ccc1C", "activity change, negative = inhibition": -1.4}
{"compound": "COc1ccc(C(=O)N2CCN(c3ccc([N+](=O)[O-])c(NCCc4ccc(OC)c(OC)c4)c3)CC2)cc1", "activity change, negative = inhibition": -1.33}
{"compound": "CC1CC(C)CN(C(=O)c2ccc3c(=O)n(Cc4ccc5c(c4)OCO5)c(=S)[nH]c3c2)C1", "note": "(configuration not stated)", "activity change, negative = inhibition": -0.844}
{"compound": "O=C(COc1ccc(Cl)cc1Cl)Nc1ccc(C(=O)Nc2ccccc2C(=O)O)cc1", "activity change, negative = inhibition": -4.74}
{"compound": "Cc1cc(Br)ccc1OCC(=O)NC1CCCC1", "activity change, negative = inhibition": 3.22}
{"compound": "CCc1nnc(NC(=O)c2ccc(Cl)c(S(=O)(=O)N3CCc4ccccc43)c2)s1", "activity change, negative = inhibition": -0.247}
{"compound": "COc1ccc(-c2csc(NC(=O)c3ccccc3NS(=O)(=O)c3ccc(C)cc3)n2)cc1", "activity change, negative = inhibition": -5.21}
{"compound": "Cc1cc(NC(=O)c2cc(-c3ccco3)on2)nn1Cc1ccc(Cl)cc1", "activity change, negative = inhibition": -4.6}
{"compound": "CCOC(=O)c1c(NC(=O)/C=C/C(=O)O)sc(C)c1-c1ccc(F)cc1", "activity change, negative = inhibition": 1.17}
{"compound": "COc1ccc(-c2nc(NC(=O)c3cc(C(C)(C)C)nn3C)sc2C)cc1", "activity change, negative = inhibition": -7.16}
{"compound": "O=C(Nc1nnc(C(F)(F)F)s1)c1ccc(Br)s1", "activity change, negative = inhibition": 4.59}
{"compound": "O=C(COC(=O)c1ccccc1SCC(=O)N1CCCC1)Nc1ccccc1", "activity change, negative = inhibition": 1.31}
{"compound": "Cc1ccccc1CS(=O)(=O)c1ncc(Cl)c(C(=O)Nc2ccc(F)cc2)n1", "activity change, negative = inhibition": -4.75}
{"compound": "O=C(c1cc(COc2cccc3cnccc23)on1)N1CCCC(CCCO)C1", "note": "(configuration not stated)", "activity change, negative = inhibition": -1.72}
{"compound": "O=C(NCCc1ccccc1)C(=O)NCC1OCCCN1S(=O)(=O)c1cc(F)ccc1F", "note": "(configuration not stated)", "activity change, negative = inhibition": 2.75}
{"compound": "COCCn1nnnc1C(c1cccs1)N1CCN(c2cc(C)ccc2C)CC1", "note": "(configuration not stated)", "activity change, negative = inhibition": -0.758}
{"compound": "CCOc1ccc(NS(=O)(=O)c2cc(NC(=O)c3cccc(C)c3)ccc2Cl)cc1", "activity change, negative = inhibition": 3.25}
{"compound": "CCN(CC)S(=O)(=O)c1cccc(C(=O)/C=C2/N(C)c3ccccc3C2(C)C)c1", "activity change, negative = inhibition": -8.84}
{"compound": "Cc1ccc(S(=O)(=O)/N=C2/NC(=O)/C(=C\\c3cc(Br)cc(Br)c3O)S2)cc1", "activity change, negative = inhibition": 3.98}
{"compound": "CCc1noc(C)c1C(=O)Oc1ccc(N(C)S(=O)(=O)c2ccc(C)cc2)cc1", "activity change, negative = inhibition": 0.572}
{"compound": "Cc1cc2cc(CCNC(=O)c3ccc(S(=O)(=O)N4CCCC4)cc3)c(=O)[nH]c2cc1C", "activity change, negative = inhibition": -7.69}
{"compound": "COc1ccc(OC)c2c1C(=O)C(Cl)=C(Cl)C2=O", "activity change, negative = inhibition": -19.3}
{"compound": "Cc1cc(NC(=O)CC(C)C)c(=O)n(Cc2cccc(F)c2)c1", "activity change, negative = inhibition": 4.18}
{"compound": "Cc1[nH]c2ccccc2c1/C=C/c1cc[n+](C)cc1", "activity change, negative = inhibition": -22.4}
{"compound": "O=[N+]([O-])c1ccc(S(=O)(=O)c2ccccc2)nc1", "activity change, negative = inhibition": -8.08}
{"compound": "COc1ccc(-c2sc3ccc(N4CCOCC4)cc3c2C#CCO)cc1", "activity change, negative = inhibition": -3.71}
{"compound": "Cc1cccc(OCCCCc2c(C)n[nH]c2C)c1C", "activity change, negative = inhibition": -0.678}
{"compound": "Cc1cc2c(NCc3ccccc3)ncnc2s1", "activity change, negative = inhibition": -0.667}
{"compound": "O=C(NCC1CCCN(C(=O)c2cccc(C(F)(F)F)c2)C1)c1ccc(F)cc1", "note": "(configuration not stated)", "activity change, negative = inhibition": 5.15}
{"compound": "Cc1nn(CCCC(=O)Nc2cc(Oc3ccccc3)cc([N+](=O)[O-])c2)c(C)c1[N+](=O)[O-]", "activity change, negative = inhibition": -1.09}
{"compound": "COc1ccc(/C=C2/SC(=S)NC2=O)cc1OCc1ccccc1", "activity change, negative = inhibition": -11.5}
{"compound": "Cc1cc(NC(=O)c2cccc(S(=O)(=O)N3CCOCC3)c2)c2ccccc2n1", "activity change, negative = inhibition": 1.33}
